Data: PubChem BioAssay (NCATS)
Inconclusive results are not listed. Where a call stands in place of a potency, no number is given. Active and inactive are the calls of the source. Unless noted, calls follow the shape of the dose curve; as a rule, active = well fitted curve in the direction sought with a large enough effect; inconclusive = small, poorly fitted or top-dose-only effect, or another doubt; inactive = no such curve, though single readings can be large; an effect the other way counts as inactive or inconclusive.

Tests used:
[1] = Primary qHTS to identify inhibitors of SARS-CoV-2 cell entry (AID 1645846; calls by dose curve; also: nearly all actives have a fitted effect of over 45% in size); settings: activity change, negative = inhibition: at 57.1 µM (top of the series) unless noted
Method in brief: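 Luminescence readout (Bright-Glo luciferase) 48 h after pseudoparticle addition. HEK293-ACE2 cells, 1500/well; compound pre-incubation 1 h; Normalized to spike PP and bald PP.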

[2] = test system: CRL-7250; assay: qHTS assay to identify novel small-molecules to repurpose for Merkel cell carcinoma treatment (AID 1296009); settings: MCC and control cell lines, CellTiter-Glo viability, 72 h; series mostly up to 92 µM; also: nearly all actives have a fitted effect of over 60% in size
Method in brief: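 Cells were treated for 72 hr at 37 degree celsius with compounds in 8- or 11-point dose response. Viability was read by CellTiter-Glo luminescence, normalized to no-cell (cytotoxicity) and DMSO controls.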

[3] = test system: Zika virus NS2B-NS3 protease (unlinked complex); assay: Primary screen GU Rhodamine qHTS for Zika virus inhibitors: Unlinked NS2B-NS3 protease assay (AID 1347159); also: nearly all actives have a fitted effect of over 60% in size
Method in brief: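 A qHTS format was used, with compound concentrations ranging up to 114 microM. Each compound was preincubated with 25 nM NS2B-NS3 protease, and the substrate was then added at 1.5 microM. Curves were fitted with a 4-parameter Hill model.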

[4] = test system: Zika virus NS2B-NS3 protease (linked construct); assay: Primary screen NINDS Rhodamine qHTS for Zika virus inhibitors (AID 1347160); also: nearly all actives have a fitted effect of over 55% in size
Method in brief: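 Kinetic fluorescence (Ex 480 nm, Em 540 nm) over 15 min with 1.5 microM Rhodamine110 peptide and 25 nM linked protease.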

[5] = biological target: Calcium and integrin-binding protein 1 (Homo sapiens) (UniProt Q99828); assay: Primary qHTS for Identification of Calcium Integrin Binding Protein 1 (CIB1) Competitor (AID 1508620);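 also: GST tagged CIB1 binding a fluorescein labelled alphaIIb integrin peptide tracer; top concentration of the series differs between compounds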
Calcium and integrin-binding protein 1 (Homo sapiens), sequence (Q99828 whole entry, looked up): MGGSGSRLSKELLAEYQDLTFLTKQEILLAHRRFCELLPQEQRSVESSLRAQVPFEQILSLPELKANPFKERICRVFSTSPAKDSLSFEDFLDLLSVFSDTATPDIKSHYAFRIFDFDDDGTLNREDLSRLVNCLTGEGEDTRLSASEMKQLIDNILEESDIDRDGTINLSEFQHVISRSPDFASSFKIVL
Method in brief: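 Fluorescence polarization competition: GST-tagged CIB1 (1 uM final) preincubated with compound 15 min at room temperature, then FITC-labelled alphaIIb peptide (100 nM final) added. After 15 min at room temperature, polarization read at Ex 480/Em 540.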

[6] = biological target: Cytochrome P450 2D6 (Homo sapiens) (UniProt P10635); assay: Cytochrome P450 family 2 subfamily D member 6 (CYP2D6) small molecule antagonists: luciferase biochemical (cell-free) qHTS assay (AID 1645840; active = well fitted curve in the direction sought with a large enough effect in the repeat runs; an effect the other way counts as inactive or inconclusive; also: potency is read from the fitted curve at half-maximal effect; nearly all actives have a fitted effect of over 55% in size)
Cytochrome P450 2D6 (Homo sapiens), sequence (P10635 whole entry, looked up): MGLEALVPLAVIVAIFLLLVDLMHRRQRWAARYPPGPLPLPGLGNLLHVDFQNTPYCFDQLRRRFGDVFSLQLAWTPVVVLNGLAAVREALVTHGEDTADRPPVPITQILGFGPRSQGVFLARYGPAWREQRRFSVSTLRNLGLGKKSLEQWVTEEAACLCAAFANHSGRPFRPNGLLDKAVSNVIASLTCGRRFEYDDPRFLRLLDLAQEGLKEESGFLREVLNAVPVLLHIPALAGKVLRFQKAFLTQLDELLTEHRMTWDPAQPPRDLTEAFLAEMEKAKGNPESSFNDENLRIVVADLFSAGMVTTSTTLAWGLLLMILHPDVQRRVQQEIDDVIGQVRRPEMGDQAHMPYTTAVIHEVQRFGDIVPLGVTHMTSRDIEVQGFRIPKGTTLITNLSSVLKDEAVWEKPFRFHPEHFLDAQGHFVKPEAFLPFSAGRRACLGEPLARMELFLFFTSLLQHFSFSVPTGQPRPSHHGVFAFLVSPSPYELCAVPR
Method in brief: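 P450-Glo luminescent screen: recombinant CYP2D6 enzyme–proluciferin substrate mix preincubated with compound 10 min at room temperature, then NADPH regeneration added for 1 h at room temperature. Detection reagent added for 20 min; luciferin light read as relative luminescence units.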

[7] = biological target: Cytochrome P450 2C9 (Homo sapiens) (UniProt P11712); assay: Cytochrome P450 family 2 subfamily C member 9 (CYP2C9) small molecule antagonists: luciferase biochemical (cell-free) qHTS assay (AID 1645842; active = well fitted curve in the direction sought with a large enough effect in the repeat runs; an effect the other way counts as inactive or inconclusive; also: nearly all actives have a fitted effect of over 55% in size)
Cytochrome P450 2C9 (Homo sapiens), sequence (P11712 whole entry, looked up): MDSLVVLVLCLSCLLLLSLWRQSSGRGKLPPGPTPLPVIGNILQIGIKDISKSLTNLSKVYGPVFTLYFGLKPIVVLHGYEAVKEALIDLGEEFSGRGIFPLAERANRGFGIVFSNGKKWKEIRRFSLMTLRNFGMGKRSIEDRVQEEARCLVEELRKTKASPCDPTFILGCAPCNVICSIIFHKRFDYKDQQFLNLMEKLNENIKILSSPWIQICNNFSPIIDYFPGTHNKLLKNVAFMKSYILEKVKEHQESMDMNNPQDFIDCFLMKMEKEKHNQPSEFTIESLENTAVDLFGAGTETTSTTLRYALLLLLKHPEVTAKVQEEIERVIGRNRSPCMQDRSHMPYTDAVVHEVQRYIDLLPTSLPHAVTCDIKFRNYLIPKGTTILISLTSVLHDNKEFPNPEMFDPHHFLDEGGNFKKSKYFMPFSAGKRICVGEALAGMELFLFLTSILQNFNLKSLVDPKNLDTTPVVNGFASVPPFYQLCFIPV
Method in brief: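 Luminescence, after 20 min with luciferin detection reagent, reflected CYP2C9 turnover during a 1 h NADPH-driven reaction at 37C. Enzyme-substrate mix contained 0.4% bovine serum albumin and was preincubated with compound 10 min at room temperature.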

[8] = biological target: Glutathione peroxidase 1 (Homo sapiens) (UniProt P07203); assay: Primary qHTS Assay for Inhibitors of Recombinant Selenoprotein Glutathione Peroxidase 1 (GPX1) (AID 1845191); also: nearly all actives have a fitted effect of over 65% in size
Glutathione peroxidase 1 (Homo sapiens), sequence (P07203 whole entry, looked up): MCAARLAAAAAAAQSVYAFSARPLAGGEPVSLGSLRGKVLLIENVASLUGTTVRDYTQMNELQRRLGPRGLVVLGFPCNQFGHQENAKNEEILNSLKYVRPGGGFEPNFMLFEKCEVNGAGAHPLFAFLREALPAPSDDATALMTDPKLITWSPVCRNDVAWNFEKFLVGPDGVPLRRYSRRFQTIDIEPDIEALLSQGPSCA
Method in brief: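 GR-coupled assay: compounds preincubated 30 min at room temperature with GPX1, then reaction started with CHP; final 10 nM GPX1, 1 mM GSH, 0.5 mM CHP, 0.5 mM NADPH, 100 nM GR, 0.01% BSA, pH 7.5 Tris buffer. NADPH fluorescence (340/450 nm) read at 0 and 15 min.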

[9] = biological target: Phospholipid hydroperoxide glutathione peroxidase GPX4 (Homo sapiens) (UniProt P36969); assay: Primary qHTS Assay for Inhibitors of Recombinant Selenoprotein Glutathione Peroxidase 4 (GPX4) (AID 1845192); also: nearly all actives have a fitted effect of over 65% in size
Phospholipid hydroperoxide glutathione peroxidase GPX4 (Homo sapiens), sequence (P36969 whole entry, looked up): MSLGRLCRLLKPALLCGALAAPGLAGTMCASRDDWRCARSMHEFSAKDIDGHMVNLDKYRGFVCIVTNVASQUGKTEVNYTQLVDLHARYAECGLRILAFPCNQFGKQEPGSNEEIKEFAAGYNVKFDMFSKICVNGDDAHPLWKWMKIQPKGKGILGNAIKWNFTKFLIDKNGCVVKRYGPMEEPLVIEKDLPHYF
Method in brief: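 GR-coupled assay: recombinant GPX4 preincubated 30 min with compound at room temperature; final 200 nM GPX4, 1 mM GSH, 0.5 mM cumene hydroperoxide, 0.5 mM NADPH, 100 nM GR, 0.01% BSA, pH 7.5 Tris. NADPH fluorescence (340/450 nm) read at 0 and 15 min.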

[10] = biological target: Luciferin 4-monooxygenase (Photinus pyralis) (UniProt P08659); assay: Primary firefly luciferase (FLuc) qHTS assay for identification of artifact compounds. (AID 1845220); settings: outcome: dose series up to 54.1 µM unless noted; also: nearly all actives have a fitted effect of over 60% in size
Method in brief: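 Titrated compounds were incubated 15 min at RT, protected from light, with luciferin and ATP at 10 uM; reaction started with 10 nM FLuc, luminescence imaged at 5 min, and concentration-response fitted by Hill equation.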

[11] = Primary fluorescence-based thiol-reactive (MSTI) qHTS assay for identification of artifact compounds. (AID 1845221);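 also: thiol-reactive compounds lower the probe fluorescence signal; nearly all actives have a fitted effect of over 65% in size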
Method in brief: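 Reactivity toward the thiol probe MSTI (4 uM) is scored by fluorescence at Ex/Em 525/598 nm after 1 h at room temperature. Acetyl-MSTI and MSTI define the activity scale.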

[12] = test system: Nanoluciferase (engineered Oplophorus gracilirostris luciferase); assay: Primary Nanoluciferase (NLuc) qHTS assay for identification of artifact compounds. (AID 1845222);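 also: NLuc secreted into diluted conditioned medium of S16 cells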
Method in brief: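 qHTS format, against NLuc in S16 cell-conditioned medium. Nano-Glo substrate 1:100 was added after 15 min at room temperature. Luminescence was taken after a further 5 min.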

[13] = Primary redox qHTS assay for identification of artifact compounds. (AID 1845223)
Method in brief: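 Amplex Red (25 uM) and HRP (250 mU/mL) in HBSS, with compounds for 15 min, then 250 uM DTT for 30 min, room temperature, dark. Fluorescence 525/598 nm read; normalized to DMSO and 10 uM DA3003; Hill fit.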

[14] = test system: C33A; assay: Primary qHTS to identify gynecologic anti-cancer compounds using libraries of approved drugs and bioactive compounds (AID 1345084); settings: Gynecologic cancer cell panel viability, ATPlite luminescence, 48 h; series mostly up to 57.5 µM; also: nearly all actives have a fitted effect of over 55% in size
Method in brief: (§1)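 Measured: luminescence after ATPlite addition (15 min, RT). Exposure: 48 h, 37 C, 5% CO2.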

[15] = test system: CAOV3; assay: as above; settings: Gynecologic cancer cell panel viability, ATPlite luminescence, 48 h; series mostly up to 57.5 µM
Method in brief: as §1

[16] = test system: CASKI; assay: as above; settings: Gynecologic cancer cell panel viability, ATPlite luminescence, 48 h; series mostly up to 57.5 µM
Method in brief: as §1

[17] = test system: Es-2; assay: as above; settings: Gynecologic cancer cell panel viability, ATPlite luminescence, 48 h; series mostly up to 57.5 µM
Method in brief: as §1

[18] = test system: Hek293T; assay: as above; settings: Gynecologic cancer cell panel viability, ATPlite luminescence, 48 h, control line for the selectivity index; series mostly up to 57.5 µM
Method in brief: as §1

[19] = test system: JEG-3; assay: as above; settings: Gynecologic cancer cell panel viability, ATPlite luminescence, 48 h; series mostly up to 57.5 µM
Method in brief: as §1

[20] = test system: OV90; assay: as above; settings: Gynecologic cancer cell panel viability, ATPlite luminescence, 48 h; series mostly up to 57.5 µM
Method in brief: as §1

[21] = test system: PA-1; assay: as above; settings: Gynecologic cancer cell panel viability, ATPlite luminescence, 48 h; series mostly up to 57.5 µM
Method in brief: as §1

[22] = test system: SKOV3; assay: as above; settings: Gynecologic cancer cell panel viability, ATPlite luminescence, 48 h; series mostly up to 57.5 µM
Method in brief: as §1

[23] = test system: Tov-21-G; assay: as above; settings: Gynecologic cancer cell panel viability, ATPlite luminescence, 48 h; series mostly up to 57.5 µM
Method in brief: as §1

[24] = test system: Tov112D; assay: as above; settings: Gynecologic cancer cell panel viability, ATPlite luminescence, 48 h; series mostly up to 57.5 µM
Method in brief: as §1

[25] = qHTS for Inhibitors of the Functional Ribonucleoprotein Complex (vRNP) of Lassa (LASV) Arenavirus: LASV Primary Screen - GLuc reporter signal (AID 1347082; calls by dose curve; tested in HEK293 reporter line; also: nearly all actives have a fitted effect of over 60% in size; also: potency is read from the fitted curve at half-maximal effect)

For `CC(C)N(C[C@H]1O[C@@H](n2cnc3c(N)ncnc32)[C@H](O)[C@@H]1O)C1CC(CCc2nc3ccc(C(C)(C)C)cc3[nH]2)C1` (stereo partly specified), the Potency [1] was “inactive” and the Potency [2] was “inactive”.

For `FC(F)(F)c1ccc(N2CCNCC2)nc1Cl`, the Potency [3] was “inactive”, the Potency [4] was “inactive” and the Potency [5] was “inactive”. For the same compound, the Potency [6] was 15.1 µM (active), the Potency [7] was “inactive” and the Potency [8] was “inactive”. For the same compound, the Potency [9] was “inactive”, the outcome [10] was “inactive” and the Potency [11] was “inactive”. For the same compound, the Potency [12] was “inactive”, the Potency [13] was “inactive” and the Potency [14] was “inactive”. For the same compound, the Potency [15] was “inactive”, the Potency [16] was “inactive” and the Potency [17] was “inactive”. For the same compound, the Potency [18] was “inactive”, the Potency [19] was “inactive” and the Potency [20] was “inactive”. For the same compound, the Potency [21] was “inactive”, the Potency [22] was “inactive” and the Potency [23] was “inactive”. The Potency [24] was “inactive”.

For `C=C1C(=O)[C@@]23[C@H](O)C[C@@H]4C(C)(C)CC[C@H](O)[C@]4(C)[C@@H]2C[C@H](O)[C@@H]1[C@H]3O`, the Potency [25] was 8.91 µM (active).

In the case of `Oc1ccc([C@@H]2Oc3ccc(O)cc3[C@@H]3CCC[C@@H]32)cc1`, the Potency [25] is reported as “inactive”.
